# High-throughput results (PubChem)
# NSD2 inh – inhibitors of human histone methyltransferase NSD2; O96028; NSD2 peptide methylation, AlphaScreen, 120 min; inhibition, % at 12.5 µM; 310,000 compounds, 0.54% hits; in the data active = inhibition above about 50%
# NPR2 activator – GC-B (human) receptor activation; HEK293-GC-B cells, CNP EC30, cGMP TR-FRET; 0% at EC30 CNP, 100% saturating CNP; P20594; AID 1920062; activation, % at 10 µM; 370,000 compounds, 0.11% hits;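 active = activation at 10 µM reaching about 35% in either raw or pattern-adjusted values, limit read from the data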
# Target sequence (P20594 whole entry, looked up): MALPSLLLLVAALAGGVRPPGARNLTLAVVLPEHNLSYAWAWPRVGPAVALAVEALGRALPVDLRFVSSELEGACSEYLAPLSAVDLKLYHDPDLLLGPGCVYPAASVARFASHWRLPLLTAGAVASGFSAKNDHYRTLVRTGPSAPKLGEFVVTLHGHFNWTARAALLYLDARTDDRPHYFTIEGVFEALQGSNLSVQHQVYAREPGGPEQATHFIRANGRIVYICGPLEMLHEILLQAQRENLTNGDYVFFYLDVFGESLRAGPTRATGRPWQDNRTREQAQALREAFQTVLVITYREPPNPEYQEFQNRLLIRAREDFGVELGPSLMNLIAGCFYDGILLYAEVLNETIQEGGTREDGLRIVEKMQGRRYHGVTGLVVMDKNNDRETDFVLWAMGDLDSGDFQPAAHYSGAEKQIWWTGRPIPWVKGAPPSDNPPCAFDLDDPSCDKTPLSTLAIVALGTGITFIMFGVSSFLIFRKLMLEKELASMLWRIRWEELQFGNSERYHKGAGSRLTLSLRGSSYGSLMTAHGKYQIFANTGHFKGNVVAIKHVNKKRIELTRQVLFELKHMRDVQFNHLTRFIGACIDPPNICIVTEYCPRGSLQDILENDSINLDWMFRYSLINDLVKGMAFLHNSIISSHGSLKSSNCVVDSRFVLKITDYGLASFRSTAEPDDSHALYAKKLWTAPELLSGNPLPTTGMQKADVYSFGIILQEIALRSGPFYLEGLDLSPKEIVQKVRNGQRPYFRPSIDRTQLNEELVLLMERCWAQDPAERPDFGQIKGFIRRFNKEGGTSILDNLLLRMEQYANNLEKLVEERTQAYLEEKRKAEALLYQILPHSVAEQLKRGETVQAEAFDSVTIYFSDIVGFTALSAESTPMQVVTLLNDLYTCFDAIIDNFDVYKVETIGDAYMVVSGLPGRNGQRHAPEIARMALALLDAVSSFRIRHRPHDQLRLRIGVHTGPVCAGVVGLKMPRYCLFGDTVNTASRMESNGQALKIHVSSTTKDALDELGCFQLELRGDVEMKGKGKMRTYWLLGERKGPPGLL
# V-ATPase pH – regulators of yeast V-ATPase proton transport. response, % at 10 µM. 350,000 compounds, 0.37% hits. S. cerevisiae, pHLuorin cytosolic pH fluorescence. AID 504577; in the data active = response mostly above about 7.3%, no sharp cut-off; inactive = mostly below about 5.4%; also: actives read high
# Efflux pump mplx – blocks antifungal efflux pumps in multiplex yeast assay; 330,000 compounds, 0.44% hits; AID 485275; S. cerevisiae Candida pump triplex, Nile Red efflux; inhibition, % at 10 µM;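 active = plate passing quality check with inhibition over a set limit, or well fluorescence over plate mean plus 4 SD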;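 also: Nile Red retained in pooled yeast measured as flow cytometry median fluorescence; 0% = buffer negative control and 100% = Enniatin B positive control; higher means more Nile Red kept so more efflux inhibition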
# GC-A act – GC-A (human) enzyme activation; HEK293 GC-A cells, cGMP TR-FRET, EC30 ANP; 0% at EC30 ANP, 100% saturating ANP; activation, % at 10 µM; 370,000 compounds, 0.14% hits; AID 1671463; in the data active = activation above about 40%
# Rce1 inh – inhibitors of yeast Ras-converting enzyme; Q03530; yeast membranes, quenched prenylated peptide cleavage fluorescence; calls only; 290,000 compounds, 0.27% hits; AID 2563;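 active = fall in fluorescence gain of 50% or more versus controls, with final raw signal at or below 3038400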;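 also: plate controls were neutral control wells for no effect and wells lacking membranes for full effect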
# * marks the source's active call; other numbers are inactive results; i = inactive; nt = no result given; + = active, no number. A selection: hits, their analogues and other compounds. The true share with any hit is near 1.6%.
SMILES,NSD2 inh,NPR2 activator,V-ATPase pH,Efflux pump mplx,GC-A act,Rce1 inh
CC1=CC(=O)C(C(C)C)=C/C1=N\OS(=O)(=O)c1ccccc1,nt,7,nt,nt,-10,nt
CCOC(=O)Cn1ccc(NC(=O)c2ccc(F)cc2)n1,-1,-10,-2,0,50*,i
C#CCNC(=O)C1=C[C@@H](C2CCCCC2)C[C@@H](OCc2ccc(CO)cc2)O1,nt,0,-4,nt,-3,+
CCCCCC(=O)NC1CCCCN(Cc2ccc(C)cc2)C1=O (stereo not given),nt,1,nt,nt,0,nt
Cc1ccc(NC(=O)CN2C(=O)CCSc3ccccc32)cc1C,0,-1,nt,nt,3,nt
CCOc1ccc(NC(=S)NC(=O)/C=C/c2ccco2)cc1,-2,3,0,0,3,i
O=C(Nc1ccc2nsnc2c1)N1CCCCCC1,0,-3,1,0,0,i
O=C1C=C(Nc2cccc3cccnc23)c2ccccc2C1=O,104*,-5,-1,0,-1,i
CC1=C/C(=N\OS(=O)(=O)c2ccccc2)C(C(C)C)=CC1=O,4,nt,30*,0,nt,nt
C=CCc1cccc(C=NNC(=O)c2ccco2)c1O,0,-10,nt,nt,1,nt
COC(=O)[C@]1(CNC(=O)Nc2ccc(C)c(Cl)c2)CC(=O)N(C)[C@@H]1c1ccccc1,nt,3,nt,nt,4,nt
CC(=O)N1CCN(c2ccccc2NC(=O)c2cc(Br)ccc2Cl)CC1,nt,4,18*,0,1,i
COc1ccc(NS(=O)(=O)c2ccc3c(c2)CCC(=O)N3)c(OC)c1,1,-6,19*,0,-4,i
CCCCCCSc1cc(-c2nc3cnccn3c2NCc2ccccc2)ccc1OC,nt,nt,0,0.8*,nt,i
O=S1(=O)c2c(NCc3ccco3)cccc2Oc2ccccc2CN1Cc1cn(Cc2ccc(C(F)(F)F)cc2)nn1,nt,5,nt,nt,3,nt
c1ccc(CNCCC(Cc2ccccc2)c2ccco2)cc1 (stereo not given),2,-15,5,0,-11,i
CC(=O)c1c(C)[nH]c(C(=O)Nc2cc(C)ccc2C)c1C,nt,-4,2,0,-2,i
CC1(C)Cc2c(sc3c2c(=N)n(Cc2ccco2)c(=O)n3Cc2ccccc2)CO1,0,33,nt,0,31,i
COCCn1c(SCC(=O)Nc2cc(C)on2)nc2c([nH]c3ccccc32)c1=O,0,-2,2,nt,50*,nt
C=C(C)Cn1c(SCC(=O)N/N=C(\C)c2ccc([N+](=O)[O-])cc2)nnc1-c1ccc(Br)cc1,-1,-10,nt,nt,-11,nt
O=C(CSc1ncnc2c1oc1ccccc12)Nc1nccs1,nt,0,-1,0,23,i
COP(=O)(O)C(C)NC(=O)OCc1ccccc1 (stereo not given),nt,-5,nt,nt,3,nt
O=C(Cn1nnc(-c2ccc(N3CCOCC3)cc2)n1)c1cccc(F)c1,-3,0,nt,nt,2,nt
CC1=C(C(=O)N2CCOCC2)C(c2ccccc2F)C2=C(CC(C)(C)CC2=O)N1 (stereo not given),0,2,-2,0,4,+
N=c1c2c(-c3ccccc3)c(-c3ccccc3)n(Cc3ccccc3)c2ncn1C1CCOCC1,nt,-27,nt,nt,-33,nt
SMILES,NSD2 inh,NPR2 activator,V-ATPase pH,Efflux pump mplx,GC-A act,Rce1 inh
Cc1ccc(Cn2c(=O)c3ccccc3n3nc(C)cc23)cc1,0,36*,-1,0,25,i
CCC(=O)Nc1cccc(NC(=S)NC(=O)c2cccs2)c1,-2,0,2,0,1,+
CC(=O)N1CCCN(C(=O)CCn2nnc3ccccc32)CC1,2,-1,nt,nt,2,nt
Cc1nc(N2CCN(c3ccccn3)CC2)c2c(C)c(C(=O)N3CCN(c4ccc(F)cc4)CC3)sc2n1,-3,3,0,0.5*,0,i
CN(C)CCN(C(=O)c1ccc2ccccc2c1)c1nc2ccc(F)cc2s1,nt,nt,0,0,nt,+
CCC(=O)N1CCc2cc(Br)cc(S(=O)(=O)NCC3CCCO3)c21 (stereo not given),nt,7,14*,0,5,i
CCn1cc(/C=C(\NC(=O)c2ccccc2OC)C(=O)N2CCOCC2)c2ccccc21,nt,6,nt,nt,-4,nt
O=C(CCN1C(=O)C2C3C=CC(C4CC34)C2C1=O)Oc1ccc(Br)cc1 (stereo not given),0,-3,13*,0,-3,i
COc1cc2ccccc2cc1C(=O)N(CCN(C)C)c1nc2ccc(C)cc2s1,6,-20,-2,0,-12,+
CC(=O)N[C@@H](C)c1nc2ccccc2n1CCCN1CCN(c2nc(-c3ccc(C)cc3)cs2)CC1,nt,1,1,0,-3,+
CCn1c(=S)sc2c(=O)n(-c3ccccc3)c(SC)nc21,2,-4,0,0,2,i
Cc1onc(-c2c(F)cccc2Cl)c1C(=O)NC1CCCCCC1,-9,2,3,0,-1,i
CCn1c(=O)c([N+](=O)[O-])c(Cl)c2ccccc21,0,nt,20*,0,nt,i
CC(=O)Nc1cccc(Oc2ncnc3scc(-c4ccc(C)cc4)c23)c1,-3,58*,-6,0,55*,nt
CCc1nc2ccc(C(=O)N3CC(C)CC(C)C3)cc2nc1CC (stereo not given),-2,nt,nt,nt,nt,nt
O=C(COC(=O)c1ccccc1)Nc1ncc([N+](=O)[O-])s1,83*,0,1,0,-7,nt
CN(C(=O)CSc1nnc(-c2ccccc2)n1C)C1CCS(=O)(=O)C1 (stereo not given),-4,4,-2,0,-5,i
CCCCCn1nnnc1C1(C)CN(S(C)(=O)=O)CC(=O)N1Cc1ccco1 (stereo not given),nt,1,nt,nt,2,nt
CC(C)NC(=O)CCc1nnc(Cc2cccc(C(F)(F)F)c2)o1,-5,-12,1,0,-3,i
CCC12CN(C(=O)c3ccc(OC)cc3)CC(CC)(CN(C(=O)c3ccc(OC)cc3)C1)C2=O,2,75*,7,0,-4,i
CCCCN(C)CCNS(=O)(=O)c1ccc2c(c1)n(C)c(=O)c(=O)n2C,nt,1,18*,0,3,i
COc1cc(NC(C)CCCNC(C)C)c2ncccc2c1OC (stereo not given),111*,-1,-1,nt,-11,nt
CC(=O)c1sc(NC(=O)CS(=O)(=O)c2ccccc2)nc1C,0,2,0,0,0,i
CCOC(=O)c1ccc(NC(=O)N2CCN(Cc3ccccc3)CC2)cc1,-2,-1,1,0,-1,+
